IL-2 act = qHTS of IL-2 Activators | actives 0.065% (n = 360,000) | IL-2 activation reporter assay, cell-based qHTS; stimulated with anti-CD3/CD4/CD28 beads; in transgenic mouse T cells | activation, % (series mostly up to about 46 µM); in the data active = activation above about 50%; inconclusive = mostly about 30% to 49%; note: 0% is about no effect
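Screening format: compound pinned onto unstimulated transgenic mouse T cells, 60 min incubation, then anti-CD3/anti-CD4/anti-CD28 bead stimulation for 18 hours at 37 degrees C, followed by EGFP and DsRed detection.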
Nrf2 ARE act = qHTS of Nrf2 Activators; AREc32 ARE-luciferase reporter (MCF7-derived line), luminescence, 24 h; Potency, µM (top dose mostly 46.1 µM), inactives show top-dose activation, actives largely listed as activators; actives 0.31% (n = 410,000); note: potency is the fitted concentration of half-maximal effect; % of control where 0% means no effect; nearly all actives have a fitted effect of over 65% in size
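Luciferase luminescence (Steady-Glo, 30 min at room temperature) served as the read-out of ARE activation in AREc32 cells treated with compounds for 24 hr at 37 deg C.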
miR-21 act = qHTS Assay for Modulators of miRNAs and/orActivators of miR-21 | 340,000 tested, under 10 active | HeLa miR-21 FLuc reporter, luciferase, 48 h | AID 2288, 2010 | Potency, µM (titrated, usually from 38.3 µM), for the others: at the highest dose activity change, positive = activation, hits mostly activators;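 note: % of control where 0% means no effect; miR-21 action dims this reporter so a rising signal means less miR-21 action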
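Compounds were titrated across several concentrations (up to approximately 40 uM) and incubated 48 hours with HeLa miR-21-FLuc reporter cells (miR-21 target sequence downstream of FLuc, endogenous miR-21). Readout was firefly luciferase luminescence after lytic detection reagent.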
Nrf2 block = Nrf2 qHTS screen for inhibitors; A549 ARE-Fluc reporter, luciferase luminescence, 18-24 h; Potency, µM (titrated, usually from 46 µM), for the others: at the top dose activity change, negative = inhibition, usual class: inhibitors; actives 2.1% (n = 360,000); AID 504444, 2011; note: potency is the fitted concentration of half-maximal effect; % is set by controls: 0 for no effect and ±100 for the full control effect; nearly all actives have a fitted effect of over 60% in size
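Reporter: ARE-Fluc in A549. Exposure: 18-24 h, 37 °C, 5% CO2, 5% FBS OPTI-MEM. Readouts: fluorescent cytotoxicity (CellTiter-Fluor), then luminescent Nrf2 signal after BugLite.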
A549 tox = Nrf2 qHTS screen for inhibitors: counterscreen for cytotoxicity; A549 ARE-Fluc cells, CellTiter-Fluor viability, 18-24 h; Potency, µM (series often up to 46 µM), for inactives: at the highest dose activity change, negative = cytotoxicity, actives largely listed as inhibitors; actives 0.16% (n = 390,000); AID 504648, 2011; note: potency is the fitted concentration of half-maximal effect; % is set by controls: 0 for no effect and ±100 for the full control effect
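Cytotoxicity counterscreen: CellTiter-Fluor fluorescence was measured in A549 ARE_Fluc cells after 18-24 h of compound exposure in a concentration series. The subsequent BugLite luminescent read reports ARE-luciferase activity.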
ClpP mod = qHTS Assay for Activators of ClpP; ATP-dependent Clp protease proteolytic subunit (Bacillus subtilis (strain 168)), P80244; Potency, µM (highest dose often 57.5 µM), without a hit: at the highest dose activity change, negative = active; actives 1.9% (n = 340,000); purified B. subtilis ClpP, FRET peptide cleavage, 20 min; AID 651965, 2013; active = well fitted falling curve with a large enough effect; inconclusive = small, poorly fitted or top-dose-only effect; inactive = no such curve, though single readings can be large or run the other way; note: potency is the fitted concentration of half-maximal effect; the source files actives as falling curves though it sought activators and does not explain the sign; nearly all actives have a fitted effect of over 65% in size
Target sequence (P80244 whole entry, looked up): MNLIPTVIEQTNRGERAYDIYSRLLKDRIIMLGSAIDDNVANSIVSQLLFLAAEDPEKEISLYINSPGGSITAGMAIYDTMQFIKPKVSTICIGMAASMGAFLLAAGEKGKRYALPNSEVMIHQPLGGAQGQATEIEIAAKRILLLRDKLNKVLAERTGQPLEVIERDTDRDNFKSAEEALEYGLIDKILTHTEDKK
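ClpP 10 microg/mL final, pH 8 Tris/KCl buffer with BSA, glycerol, Tween-20; compound pinned in; FRET-FV substrate; RT 20 min; Ex320/Em430; ΔFRET vs ADEP 5.8 microM, DMSO, no enzyme.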
An asterisk follows results filed as active. Compounds with a hit are over-represented: about 3.7% of the library has one in this group of screens. Unless noted, calls come from the whole dose curve; as a rule, active = well fitted curve in the direction sought with a large enough effect; inconclusive = small, poorly fitted or top-dose-only effect, or another doubt; inactive = no such curve, though single readings can be large; an effect the other way counts as inactive or inconclusive.

`Cc1cc(OC(=O)c2ccco2)c2c3c(c(=O)oc2c1)CCCC3` gave IL-2 act -4.8, Nrf2 ARE act 2.4%, miR-21 act 9.1%, Nrf2 block 9.3%, A549 tox -2.1% and ClpP mod 22.4µM*.
For CCCCOc1ccc(Cn2c(=O)oc3ccccc32)cc1 the results were IL-2 act -0.5, Nrf2 ARE act -1.4%, miR-21 act 0.9%, Nrf2 block inconclusive, A549 tox 13.7% and ClpP mod 2.9%.
For Cc1cccc(-n2c(=O)c3c(c4cc(C)ccc4n3C)n(CC(=O)Nc3ccc(C)c(C)c3)c2=O)c1 the results were Nrf2 ARE act -0.2%, miR-21 act 4.8%, Nrf2 block 7.0%, A549 tox -5.7% and ClpP mod inconclusive.
CCCC1COC(Cn2cncn2)(c2ccc(Cl)cc2Cl)O1 (stereo not given) was read as IL-2 act -2.9, Nrf2 ARE act -0.5%, miR-21 act -10.8%, Nrf2 block -6.2%, A549 tox 3.1% and ClpP mod -2.9%.
OCCNc1c2c(nc3ccccc13)CCCC2 was read as IL-2 act -0.5, Nrf2 ARE act -0.1%, miR-21 act -7.9%, Nrf2 block 15.1%, A549 tox -7.8% and ClpP mod 0.9%.
CC(C)OCCCNC(=O)c1c(N)n(Cc2cccs2)c2nc3ccccc3nc12 was read as IL-2 act -0.5, Nrf2 ARE act -3.7%, miR-21 act 22.4%, Nrf2 block inconclusive, A549 tox inconclusive and ClpP mod 10µM*.
`O=C(c1ccccc1)c1ccc2nc(N3CCN(c4ccc(F)cc4)CC3)c3nncn3c2c1` gave Nrf2 ARE act -0.6%, miR-21 act 0.1%, Nrf2 block inconclusive, A549 tox 0.2% and ClpP mod 0.2%.
For Cc1ccc(S(=O)(=O)N(CC(=O)NCCSc2ccc(Cl)cc2)c2ccccc2C)cc1 the results were Nrf2 ARE act -0.1%, miR-21 act inconclusive, Nrf2 block inconclusive, A549 tox -7.2% and ClpP mod -2.8%.
`CC(=O)OC1CCC2(C)C(CCC3C4CC(N5CC5)C(C(C)=O)C4(C)CC(=O)C32)C1` (stereo not given) gave IL-2 act 0.6, Nrf2 ARE act 16.4%, Nrf2 block 8.2%, A549 tox 14.6µM* and ClpP mod -4.1%.
Cc1cc(OCC(=O)O)c2c3c(c(=O)oc2c1)CCCC3 was read as IL-2 act -1.0, Nrf2 ARE act -0.5%, miR-21 act -3.9%, Nrf2 block 12.2%, A549 tox 2.0% and ClpP mod inconclusive.
Cc1ccc(S(=O)(=O)c2nnn3c2nc(N2CCC(C(N)=O)CC2)c2cc(Cl)ccc23)cc1C was read as Nrf2 ARE act -0.3%, miR-21 act -11.8%, Nrf2 block inconclusive, A549 tox -5.1% and ClpP mod inconclusive.
`CC[n+]1c(SC)ccc2cc(OC)ccc21` gave IL-2 act -0.3, Nrf2 ARE act -0.3%, miR-21 act -2.6%, Nrf2 block 18.4µM*, A549 tox inconclusive and ClpP mod inconclusive.
Screening CCCCN1CCS(=O)(=O)N(Cc2ccccc2Br)CC(C(=O)OC)C1 (stereo not given) returned IL-2 act -0.8, Nrf2 ARE act inconclusive, Nrf2 block 12.5%, A549 tox -2.6% and ClpP mod 1.9%.
